Compound activity from PubChem BioAssay.
These entries were drawn from the full list.
aSyn UTR act: Activators via SNCA 5'UTR binding, MLPCN. alpha-synuclein 5'UTR reporter, activators screen. activity score, % (tested at 7.5 µM), hits read low. 7.1% of 300,000 active. AID 1814, 2009; in the data active = activity score below about -60%
Numbers stand for hits.

What do the screens show for `Cc1ccc(C2Nc3ccc4ccccc4c3C3=C2C(=O)CC(C)(C)C3)o1` (stereo not drawn)?
aSyn UTR act: -73.4

What do the screens show for `Cc1ccc(-c2nnc(SCC(=O)N3CCCC3)o2)cc1`?
aSyn UTR act: -104.1

Results for Cc1ccc2nsnc2c1S(=O)(=O)N(CCO)Cc1cc2cc3c(cc2[nH]c1=O)OCCO3 ?
aSyn UTR act: -90.0

How did COc1ccc(-c2cc(C(=O)NCc3cccnc3)no2)cc1 do in these assays?
aSyn UTR act: -117

Results for Brc1c(-c2ccccc2)nc2n1Cc1ccccc1-2 ?
aSyn UTR act: -146

How did CCCCCCCCn1ccc(=N)cc1 do in these assays?
aSyn UTR act: inactive

What do the screens show for `O=C(Nc1ccccc1)ON=C1c2ccccc2-c2ccccc21`?
aSyn UTR act: -106

Results for CC1CCC(NC(=O)Nc2cccs2)CC1 (stereo not drawn) ?
aSyn UTR act: -107.3

How did CC(C)(C)OC(=O)N/N=C\c1ccc[nH]1 do in these assays?
aSyn UTR act: -77

What do the screens show for `CCCCNS(=O)(=O)c1ccc(NC(=O)c2cccs2)cc1`?
aSyn UTR act: -66

Results for Clc1c(-c2ccccc2)nnn1-c1ccccc1 ?
aSyn UTR act: -65.1

Results for CCCCCCCCCCn1ccc(=N)cc1 ?
aSyn UTR act: inactive

Results for COC(=O)c1sc(NC(=O)/C=C/c2ccc(C)cc2)nc1C ?
aSyn UTR act: -71

How did CCN(CC)S(=O)(=O)c1ccc2nc(NC(=O)c3ccco3)sc2c1 do in these assays?
aSyn UTR act: -63

What do the screens show for `COc1ccc2nc(SCC(=O)Nc3cc(C)on3)c(C#N)cc2c1`?
aSyn UTR act: -103

Results for CC(C)Sc1nc2ccc(N3C(=O)C4CCCCC4C3=O)cc2s1 (stereo not drawn) ?
aSyn UTR act: -126

How did CS(=O)(=O)c1ccccc1-c1nc(-c2ccc(C(F)(F)F)cc2)no1 do in these assays?
aSyn UTR act: -62

What do the screens show for `O=c1cc(N2CCOCC2)cnn1-c1ccccc1`?
aSyn UTR act: -123.1

Results for Nc1cc(N)nc(SCCOc2ccccc2)n1 ?
aSyn UTR act: -69.4

How did COc1ccc(-c2coc3cc(O)ccc3c2=O)cc1 do in these assays?
aSyn UTR act: -134

How did BrC(=C\c1ccccc1)/C=N/N1CCN(c2ccccn2)CC1 do in these assays?
aSyn UTR act: -70

Results for CC1CCN(c2oc(-c3ccc(F)cc3)nc2C#N)CC1 ?
aSyn UTR act: -67

What do the screens show for `Oc1cccc2ccc(/C=C/c3c(F)cccc3Cl)nc12`?
aSyn UTR act: -114

How did CCOC(=O)c1sc(NC(=O)c2cncc(Br)c2)nc1C do in these assays?
aSyn UTR act: -105

What do the screens show for `O=C(NCC1CC1)Nc1ccc(Cl)cc1`?
aSyn UTR act: -79

What do the screens show for `O=C(CCCOc1ccccc1)N1CCCCC1`?
aSyn UTR act: inactive

How did COc1ccc(NC(=O)Nc2ccccc2F)c(C)c1 do in these assays?
aSyn UTR act: -97.8

How did O=C(C1=NNCC1c1ccccc1)C1OC1c1ccccc1 (stereo not drawn) do in these assays?
aSyn UTR act: -83.5

How did Cc1ccc(-n2nc(-c3ccc(N)cc3)cc2N)cc1 do in these assays?
aSyn UTR act: -132.3

How did CCc1nonc1NC(=O)c1oc2ccc(C)cc2c1C do in these assays?
aSyn UTR act: -111.9

How did O=C(CN1CCN(Cc2ccccc2)CC1)N/N=C\C=C/c1ccco1 do in these assays?
aSyn UTR act: -71

Results for COC(=O)c1c(-c2ccc(Br)cc2)noc1N ?
aSyn UTR act: -65

How did Cc1cc(-c2ccc(Cl)s2)n[nH]1 do in these assays?
aSyn UTR act: -80

How did C(=N\NC1=Nc2cccc3cccc1c23)/c1ccccc1 do in these assays?
aSyn UTR act: -256

How did CCOC(=O)c1[nH]c2c(c1-c1ccccc1)C(=O)CC(c1ccccc1)C2 (stereo not drawn) do in these assays?
aSyn UTR act: -66

Results for Cn1cc(CCNCc2cn[nH]c2-c2ccc(-c3ccccc3)cc2)cn1 ?
aSyn UTR act: -98

How did O=C(COc1ccccc1Cl)Nc1ccc2oc(=O)ccc2c1 do in these assays?
aSyn UTR act: -72

What do the screens show for `CCN(CC)CCN1C(=O)C(=O)/C(=C(/O)c2cnn(-c3ccccc3)c2C)C1c1ccc(C)o1` (stereo not drawn)?
aSyn UTR act: -77

Results for COc1ccc(/C=N/Nc2cc(N(C)C)nc(N(C)C)n2)cc1 ?
aSyn UTR act: -65

Results for COc1cccc(-c2ccnc3[nH]n(-c4ccccc4)c(=O)c23)c1 ?
aSyn UTR act: -76

Results for COc1cc(CNc2ccc3[nH]c(=O)[nH]c3c2)ccc1OCc1ccc(F)cc1 ?
aSyn UTR act: -91

How did O=C(/C=C/c1ccc(F)cc1)NCc1ccco1 do in these assays?
aSyn UTR act: -75

Results for CCN(CC(=O)NCc1ccc(F)cc1)C(=O)c1ccc(COc2ccccc2)cc1 ?
aSyn UTR act: -67

How did Cc1ccc(C(=O)Nc2ccc(-c3csc(C)n3)cc2)cc1 do in these assays?
aSyn UTR act: -138

What do the screens show for `S=C(NCCc1ccccc1)Nc1ccccn1`?
aSyn UTR act: -140.6

How did CCN(CC)Cc1c(O)ccc2c(=O)c(-c3ccccc3)coc12 do in these assays?
aSyn UTR act: -64

What do the screens show for `N#C/C(=C\c1cn(Cc2ccccc2)c2ccccc12)C(=O)NCc1ccco1`?
aSyn UTR act: inactive

What do the screens show for `COc1ccc2cc(-c3cc(C(=O)O)c4ccccc4n3)ccc2c1`?
aSyn UTR act: inactive

Results for CCOC(=O)c1sc(-c2ccccn2)nc1C ?
aSyn UTR act: -125.5

Results for C/C(=N\Nc1cc(Cl)nc(C)n1)c1ccccc1 ?
aSyn UTR act: -142.0

How did CC(C)CN(C(=O)c1ccc(=O)n(C)n1)c1nc2ccccc2s1 do in these assays?
aSyn UTR act: -109

How did O=C(Nc1nc2ccccc2s1)c1ccc([N+](=O)[O-])o1 do in these assays?
aSyn UTR act: -173

Results for O=C(Nc1ccc(Br)cc1)c1ccco1 ?
aSyn UTR act: -154

Results for CCOC(=O)N1CC=C2C(C#N)=C(N)C(C#N)(C#N)[C@H](c3ccc(OCC)c(OCC)c3)[C@H]2C1 ?
aSyn UTR act: -78

How did CCOc1ccc(NC(=O)N2CCc3ccccc3C2)cc1 do in these assays?
aSyn UTR act: -92

How did COc1ccc(C2Nc3ccccc3C(=O)N2c2ccc(C)cc2)cc1Cn1nc(C)c([N+](=O)[O-])c1C (stereo not drawn) do in these assays?
aSyn UTR act: -105

What do the screens show for `CN(CCc1cnn(C)c1)Cc1cn[nH]c1-c1ccc(-c2ccccc2)cc1`?
aSyn UTR act: -84

Results for O=c1c2ccc([N+](=O)[O-])c3cccc(c32)c2nc3ccccc3n12 ?
aSyn UTR act: inactive

Results for CCCC(=O)Nc1ccc(NC(=O)c2ccco2)cn1 ?
aSyn UTR act: -93.4

What do the screens show for `O=C(C#Cc1ccccc1)Nc1ccccc1F`?
aSyn UTR act: -140.7

Results for Fc1ccccc1-c1csc(-c2cccnc2)n1 ?
aSyn UTR act: -105

Results for C=CCn1c(SCc2c(C)noc2C)nc2ccccc2c1=O ?
aSyn UTR act: inactive

How did Cc1ccc(/C=C/C(=O)Nc2nc3ccccc3[nH]2)cc1 do in these assays?
aSyn UTR act: -186

Results for Cc1ccc(C(=O)Cn2cnc3ccccc3c2=O)cc1C ?
aSyn UTR act: -154.6

How did Cc1ccc2oc(-c3ccco3)cc(=O)c2c1 do in these assays?
aSyn UTR act: -170.5

How did CCCc1ccc2oc(C(=O)N3CCC(COC)C3)c(C)c2c1 (stereo not drawn) do in these assays?
aSyn UTR act: -113

How did CCOC(=O)CSC1=NC(=O)/C(=C\c2ccc(OC(C)=O)cc2)S1 do in these assays?
aSyn UTR act: -131.2
